# According to ChEMBL document CHEMBL3988442, “University of Dundee, Small-Polar-MMV Screening Library” (2021):
# Among all 69,000 compounds or so, about 1,000 (1.4%) showed an effect of 50% or more. The full list was thinned out, with strong results kept by preference.
# System: Leishmania donovani
# Experiment: Leishmania intramacrophage assay
# Format: functional, organism-based
# Parameters: scale not given: in the data most compounds retested in dose-response had high values
smiles,measurement,setting,value
CN(C)CCCNC(=O)C(c1cccc(F)c1)N(C)C (stereo not given),Percent Effect,"30.3 µM, […]",17.93%
CN(C)CCCNCCC(c1ccccc1)C1CCOC(C)(C)C1.O=C(O)C(=O)O (stereo not given),Percent Effect,"30.3 µM, […]",97.24%
CN(C)CCNCC1CCOC(C)(C)C1 (stereo not given),Percent Effect,"30.3 µM, […]",-2.235%
CN(C)CCCNCCC(Cc1ccccc1)C1CCOC(C)(C)C1.O=C(O)C(=O)O (stereo not given),Percent Effect,"30.3 µM, […]",91.79%
C[C@@H]1CN(C(=O)C2CCS(=O)(=O)CC2)C[C@@]1(O)C1CC1,Percent Effect,"30.3 µM, […]",-11.49%
Cc1nc(C)n(CC2CCCCN2CCCO)n1 (stereo not given),Percent Effect,"30.3 µM, […]",-18.17%
CC(=O)Nc1cc2c(cc1C)OCO2,Percent Effect,"30.3 µM, […]",3.338%
Cc1ccc(F)cc1NS(=O)(=O)c1cc2c(c(C(=O)O)c1)OCCO2,Percent Effect,30 µM,10.19%
CN1CCO[C@@H]2CN(C(=O)NCc3ccccc3)CC[C@@H]2C1.O=C(O)C(F)(F)F,Percent Effect,"30.3 µM, […]",14.01%
O=C(N1CCCC1)N1C[C@H]2CCC[C@@]2(COCc2ccccn2)C1.O=C(O)C(F)(F)F,Percent Effect,"30.3 µM, […]",12.71%
Cc1ccc(CN2CC[C@@H]3OCCN(Cc4ccncc4)[C@H]3CC2)s1.O=C(O)C(F)(F)F.O=C(O)C(F)(F)F.O=C(O)C(F)(F)F,Percent Effect,"30.3 µM, […]",-14.43%
CS(=O)(=O)NCCCNC(=O)NCc1ccccc1,Percent Effect,30 µM,13.69%
CN(C)CC(=O)N1CC2(CCN(C(=O)Nc3ccccc3)C2)C1.O=C(O)C(F)(F)F,Percent Effect,"30.3 µM, […]",27.48%
Cc1nnc([C@]23COC[C@H]2CN(Cc2cnn(C)c2)C3)o1.O=C(O)C(F)(F)F,Percent Effect,"30.3 µM, […]",10.4%
Cc1noc(C)c1CNCC1CCN(CC(O)c2ccccc2)CC1 (stereo not given),Percent Effect,"30 µM, 30.03 µM",48.93%
CCOc1ccccc1CNCC1CCN(CC(C)O)CC1 (stereo not given),Percent Effect,30 µM,14.79%
CC(O)CN1CCC(CNCc2ccccc2Cl)CC1 (stereo not given),Percent Effect,30 µM,7.148%
COc1ccc(CNCC2CCN(CC(C)O)CC2)c2ccccc12 (stereo not given),Percent Effect,"30 µM, 30.03 µM",95.94%
Cc1ccc(CNCC2CCN(CC(O)c3ccccc3)CC2)o1 (stereo not given),Percent Effect,30 µM,53.67%
COc1cccc(CNCC2CCN(CC(C)O)CC2)c1OC (stereo not given),Percent Effect,30 µM,-4.893%
CC(O)CN1CCC(CNCc2ccccc2Br)CC1 (stereo not given),Percent Effect,"30 µM, 30.03 µM",58.06%
Cc1ncccc1CNCC1CCN(CC(O)c2ccccc2)CC1 (stereo not given),Percent Effect,"30 µM, 30.03 µM",43.15%
CC(O)CN1CCC(CNCc2ccccc2F)CC1 (stereo not given),Percent Effect,30 µM,14.91%
CCOc1ccc(NC(=O)N2CCNC(=O)C2)c(C(F)(F)F)c1,Percent Effect,"30.3 µM, […]",-5.154%
c1ccc(OCCCN2CCOC(CNc3cccnn3)C2)cc1 (stereo not given),Percent Effect,30 µM,30.1%
CCc1nnc(CN(C)C(=O)C(CC)n2c(CC)nc3ccccc32)o1 (stereo not given),Percent Effect,"30.3 µM, […]",37.19%
CC(=O)N1CC(=O)N(c2cnn(C)c2)CC12CCN(Cc1ccco1)C2 (stereo not given),Percent Effect,"30.3 µM, […]",8.312%
CC(c1nc(C(C)(C)C)no1)N1CCN(C(=O)CN2CCOCC2)CC1 (stereo not given),Percent Effect,"30.3 µM, […]",24.72%
CSC(C)(C)CNC(=O)NC1CCC1,Percent Effect,"30.3 µM, […]",-4.731%
CCc1ccccc1NC(=O)NCc1nnc(SC)n1C,Percent Effect,"30.3 µM, […]",23.33%
CSc1nnc(CNC(=O)Nc2ccccc2F)n1C,Percent Effect,"30.3 µM, […]",17.43%
COc1ccccc1NC(=O)NCc1nnc(SC)n1C,Percent Effect,"30.3 µM, […]",56.86%
O=C(c1cnc2ccc(Cl)cc2c1NCc1ccco1)N1CCCCC1,Percent Effect,"30.3 µM, […]",-0.01015%
Cc1nc(C)n(CC2CCCCN2CCOc2ccc(C#N)cc2)n1 (stereo not given),Percent Effect,30 µM,19.26%
COC(=O)NC1(C(=O)Nc2ccc(-c3ncc[nH]3)cc2)CCCC1,Percent Effect,"30.3 µM, […]",26.54%
CCc1noc(C2CCCCN2C(=O)c2cc(C)oc2C)n1 (stereo not given),Percent Effect,"30.3 µM, […]",-92.24%
Cc1ccc(C(=O)N2CCC3(CC2)COC(COc2ccccn2)C3)o1.O=C(O)C(F)(F)F (stereo not given),Percent Effect,"30 µM, 30.03 µM",-68.01%
Cc1ccc(C(=O)N2CCC3(CC2)COC(COc2cccnc2)C3)o1.O=C(O)C(F)(F)F (stereo not given),Percent Effect,"30.3 µM, […]",59.81%
CCS(=O)(=O)N1CCC2(CC1)COC(COc1cccnc1)C2.O=C(O)C(F)(F)F (stereo not given),Percent Effect,"30.3 µM, […]",15.1%
Cc1ccc(N2CCCC(NCC(=O)NC3CCOCC3)C2)nn1 (stereo not given),Percent Effect,"30 µM, 30.03 µM",24.15%
CCc1nc(C2CCCN(c3nccc(N4CCCC4)n3)C2)no1 (stereo not given),Percent Effect,"30.3 µM, […]",4.333%
CC(C)CCN1CC[C@H](c2nnc(Cc3c[nH]c4ccccc34)o2)C1,Percent Effect,"30.3 µM, […]",31.19%
CCOc1ccc(CN2CCC(c3nc(C)cc(C)n3)C2)cc1CO (stereo not given),Percent Effect,"30.3 µM, […]",20.63%
COc1cc(-c2cccc3c2OC(CN)C3)ccc1O (stereo not given),Percent Effect,"30.3 µM, […]",33.17%
COc1ccc(-c2cccc3c2OC(CN)C3)cc1F (stereo not given),Percent Effect,"30.3 µM, […]",82.3%
COc1cc(C)c(-c2ccc(F)c3c2OC(CN)C3)cc1C (stereo not given),Percent Effect,"30.3 µM, […]",82.34%
COc1cc(-c2ccc(F)c3c2OC(CN)C3)cc(OC)c1OC (stereo not given),Percent Effect,"30.3 µM, […]",19.84%
NCC1Cc2cccc(-c3ccc(O)c(F)c3)c2O1 (stereo not given),Percent Effect,"30.3 µM, […]",31.37%
COc1c(F)cc(-c2cccc3c2OC(CN)C3)cc1F (stereo not given),Percent Effect,"30.3 µM, […]",78.5%
Cc1nc(-c2cc(F)c3c(c2)CC(CN)O3)c[nH]1 (stereo not given),Percent Effect,"30.3 µM, […]",25.07%
Cc1nc(-c2cc(Cl)cc3c2OC(CN)C3)c[nH]1 (stereo not given),Percent Effect,"30.3 µM, […]",27.22%
COc1cccnc1-c1ccc(F)c2c1OC(CN)C2 (stereo not given),Percent Effect,"30.3 µM, […]",-22.62%
COc1cc(-c2cccc3c2OC(CN)C3)cc(OC)c1OC (stereo not given),Percent Effect,"30.3 µM, […]",39.45%
NCC1Cc2cccc(-c3nccc(N4CCC(O)CC4)n3)c2O1 (stereo not given),Percent Effect,"30.3 µM, […]",19.12%
COc1cc(OC)cc(-c2cccc3c2OC(CN)C3)c1 (stereo not given),Percent Effect,"30.3 µM, […]",81.48%
